Unmarked numbers belong to inactive results. Results filed as inconclusive are left out. A call without a number means that no potency is given here. Active and inactive are the calls of the source. Unless noted, the call rests on the fitted dose curve; in most records, active means well fitted curve in the direction sought with a large enough effect; inconclusive means small, poorly fitted or top-dose-only effect, or another doubt; inactive means no such curve, though single readings can be large; an effect the other way counts as inactive or inconclusive.
What was measured:
[1] = Cellular Toxicity (caspase-3) BJ (AID 658);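 further: cells exposed to compound for 16 hours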
Outline: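 Caspase-Glo 3/7 luminescence, read 1 hr after reagent at room temperature, in normal BJ fibroblasts exposed 16 hours at 37 °C. AC50 values from Hill-equation concentration-response, scaled between DMSO basal and 10 uM staurosporine as 100%.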

[2] = Cellular Toxicity (caspase-3) H-4-II-E (AID 663); details: Potency: caspase-3 activation;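 further: cells exposed to compound for 16 hr before readout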
Outline: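 Caspase 3/7 activation measured by luminescent aminoluciferin substrate cleavage after 16 hr compound treatment of H-4-II-E cells in complete medium. Increase normalized between DMSO (basal) and 100 uM tamoxifen (100%); Hill-equation AC50 from concentration-response.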

[3] = MultiTox-Fluor Cytotoxicity Assay - LYMP1-001 - Live Cells (AID 947)
[4] = MultiTox-Fluor Cytotoxicity Assay - LYMP1-002 - Dead Cells (AID 960); further: nearly all actives have a fitted effect of over 60% in size
Outline: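 Dead-cell fluorescence (Ex/Em 485/520) after 16 h compound exposure at 37 C of LYMP1-002 lymphoblastoid cells in complete medium; AC50 by Hill equation, with data scaled between DMSO and 15 uM tetraoctylammonium bromide.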

[5] = Cell Viability - LYMP2-005 (AID 967); further: series mostly up to about 92 µM
Outline: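 Luciferase-based ATP quantitation served as the viability measure in human lymphoblastoid LYMP2-005 cells exposed to test compounds for 24 h at 37 C in complete culture medium. Potency (AC50) was obtained by fitting concentration-response curves with the Hill equation.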

[6] = Cell Viability - LYMP2-021 (AID 974); further: nearly all actives have a fitted effect of over 55% in size
Outline: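 AC50 values come from Hill-equation fits to CellTiter-Glo luminescence (ATP content), read after 24 hour compound exposure at 37 C of 2500 LYMP2-021 lymphoblastoid cells/well; tetraoctylammonium bromide as positive control.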

[7] = Cell Viability - LYMP2-002 (AID 977); further: series mostly up to about 92 µM
Outline: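 Human lymphoblastoid cells (2500/well) in complete medium were preincubated 5 hr at 37 C, then exposed to compounds for 24 hr at 37 C. Intracellular ATP was read by CellTiter-Glo luminescence; AC50 came from Hill-equation concentration-response fits.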

[8] = Cell Viability - LYMP2-012 (AID 982);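 further: cellular ATP by luciferase luminescence where a drop means cytotoxicity; cells exposed to compound for one day before reading; nearly all actives have a fitted effect of over 55% in size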
[9] = Cell Viability - LYMP2-020 (AID 986); further: series mostly up to about 92 µM; nearly all actives have a fitted effect of over 55% in size
Outline: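 Cytotoxicity in qHTS format: luminescent ATP readout from CellTiter-Glo after 24 h compound exposure at 37 C in complete medium. LYMP2-020 lymphoblastoid cells were seeded at 2500/well; concentration-response data fitted to the Hill equation for AC50.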

[10] = Cell Viability - LYMP1-002 - Assay at 24 hr (AID 993)
Outline: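 qHTS cytotoxicity at 24 h: CellTiter-Glo ATP luminescence in lymphoblastoid line LYMP1-002 incubated with compound at 37 °C. Concentration-response modeled with the Hill equation for AC50; tetraoctylammonium bromide served as positive control.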

[11] = biological target: Bile acid receptor (Homo sapiens) (UniProt Q96RI1); assay: qHTS assay for small molecule agonists of farnesoid X receptor signaling (AID 588527; calls by dose curve; further: series mostly up to about 77 µM); details: HEK293T FXR-UAS-bla, beta-lactamase ratio, 16 h; active compounds read high
Chain of Bile acid receptor (Homo sapiens) (Q96RI1 whole entry, looked up): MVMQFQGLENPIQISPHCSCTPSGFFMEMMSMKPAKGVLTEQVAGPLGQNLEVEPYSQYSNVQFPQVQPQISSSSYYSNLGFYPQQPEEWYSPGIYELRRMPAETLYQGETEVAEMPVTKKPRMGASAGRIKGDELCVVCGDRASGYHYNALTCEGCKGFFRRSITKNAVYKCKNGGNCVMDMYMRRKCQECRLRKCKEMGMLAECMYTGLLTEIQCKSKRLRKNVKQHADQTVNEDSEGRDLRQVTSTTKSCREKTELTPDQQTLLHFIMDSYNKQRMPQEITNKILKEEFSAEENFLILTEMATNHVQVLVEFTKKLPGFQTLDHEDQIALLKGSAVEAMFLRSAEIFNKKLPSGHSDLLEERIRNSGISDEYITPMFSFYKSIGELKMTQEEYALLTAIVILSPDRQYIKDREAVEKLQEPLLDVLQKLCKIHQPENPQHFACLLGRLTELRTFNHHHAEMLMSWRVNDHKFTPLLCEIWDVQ
Outline: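 FXR-UAS-bla HEK293T, 10% dialyzed FBS; cpds up to 92 uM titration, 16 h 37 C; CCF4 dye 2 h RT; fluorescence. Normalized to chenodeoxycholic acid 100 uM (100%) and DMSO (0%); Hill fit gives EC50, efficacy.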

[12] = biological target: Glucocorticoid receptor (Homo sapiens) (UniProt P04150); assay: qHTS assay for small molecule agonists of glucocorticoid receptor signaling (AID 588532; active means well fitted curve in the direction sought with a large enough effect in the signal ratio, with a control signal flat; the % refers to the signal ratio); details: HeLa MMTV-bla, beta-lactamase ratio, agonist, 18 h; active compounds read high; percent of dexamethasone control, DMSO zero
Chain of Glucocorticoid receptor (Homo sapiens) (P04150 whole entry, looked up): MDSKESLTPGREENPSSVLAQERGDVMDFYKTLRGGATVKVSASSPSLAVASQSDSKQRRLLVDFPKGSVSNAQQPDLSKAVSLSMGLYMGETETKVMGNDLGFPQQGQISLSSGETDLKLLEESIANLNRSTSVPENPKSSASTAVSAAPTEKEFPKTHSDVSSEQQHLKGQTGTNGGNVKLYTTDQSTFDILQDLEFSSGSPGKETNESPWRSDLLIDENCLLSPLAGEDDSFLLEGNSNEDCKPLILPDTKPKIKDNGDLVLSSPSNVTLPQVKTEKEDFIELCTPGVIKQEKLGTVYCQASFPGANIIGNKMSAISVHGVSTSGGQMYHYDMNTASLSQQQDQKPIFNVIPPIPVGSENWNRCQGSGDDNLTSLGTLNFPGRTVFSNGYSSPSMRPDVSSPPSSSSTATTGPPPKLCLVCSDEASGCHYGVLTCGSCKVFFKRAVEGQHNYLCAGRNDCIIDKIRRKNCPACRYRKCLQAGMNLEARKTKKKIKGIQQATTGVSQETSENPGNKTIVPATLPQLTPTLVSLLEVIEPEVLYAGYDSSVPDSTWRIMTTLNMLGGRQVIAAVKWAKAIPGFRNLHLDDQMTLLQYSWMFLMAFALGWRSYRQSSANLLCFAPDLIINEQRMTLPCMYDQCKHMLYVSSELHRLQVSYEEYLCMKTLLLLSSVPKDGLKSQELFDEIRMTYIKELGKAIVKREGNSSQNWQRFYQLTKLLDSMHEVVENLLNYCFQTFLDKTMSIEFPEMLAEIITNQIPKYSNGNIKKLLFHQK
Outline: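 Quantitative HTS using CellSensor MMTV-bla HeLa cells in charcoal/dextran-treated serum; compounds tested up to 92 uM. After 18 h at 37 C, CCF4 dye reported reporter induction.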

[13] = biological target: Glucocorticoid receptor (Homo sapiens) (UniProt P04150); assay: qHTS assay for small molecule antagonists of glucocorticoid receptor signaling (AID 588533; active means well fitted inhibition curve with a large enough effect in the signal ratio, with a control signal flat, not every such curve was filed as active; the % refers to the signal ratio;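 further: cells stimulated with 2 nM dexamethasone as agonist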)
Outline: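 Antagonist-mode qHTS: compound titrations added to GRE-bla HeLa cells, then dexamethasone 2 nM final; 18 h, 37 C. CCF4 FRET fluorescence normalized to dexamethasone and DMSO; IC50 from Hill fit.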

[14] = biological target: Retinoic acid receptor RXR-alpha (Homo sapiens) (UniProt P19793); assay: qHTS assay for small molecule agonists of retinoid X receptor alpha signaling (AID 588544; calls by dose curve)
Chain of Retinoic acid receptor RXR-alpha (Homo sapiens) (P19793 whole entry, looked up): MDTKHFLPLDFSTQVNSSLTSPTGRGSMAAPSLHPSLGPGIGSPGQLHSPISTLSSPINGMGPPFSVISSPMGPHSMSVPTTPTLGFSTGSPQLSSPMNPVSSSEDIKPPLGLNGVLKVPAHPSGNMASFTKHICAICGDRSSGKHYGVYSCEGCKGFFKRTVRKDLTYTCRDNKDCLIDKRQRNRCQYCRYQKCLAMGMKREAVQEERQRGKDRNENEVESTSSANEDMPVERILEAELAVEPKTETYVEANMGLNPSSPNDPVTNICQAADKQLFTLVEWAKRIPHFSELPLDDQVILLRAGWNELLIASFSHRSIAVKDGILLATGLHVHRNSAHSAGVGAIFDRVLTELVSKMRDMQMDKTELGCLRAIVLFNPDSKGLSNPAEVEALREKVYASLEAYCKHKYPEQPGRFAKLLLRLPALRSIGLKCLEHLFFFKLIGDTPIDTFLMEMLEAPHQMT

[15] = biological target: Retinoic acid receptor RXR-alpha (Homo sapiens) (UniProt P19793); assay: qHTS assay for small molecule antagonists of retinoid X receptor alpha signaling (AID 588546; active means well fitted inhibition curve with a large enough effect in the signal ratio, with a control signal flat, not every such curve was filed as active; the % refers to the signal ratio;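 further: cells stimulated with 9-cis-retinoic acid as agonist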); details: HEK293T RXRa-UAS-bla, beta-lactamase ratio, antagonist mode
Outline: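 Beta-lactamase reporter inhibition, read as CCF4 fluorescence ratio (ex 405, em 460/530 nm) after 2 h at RT. HEK293T UAS-bla cells, 2500/well, were stimulated with 9-cis-RA at 500 or 100 nM final alongside test compound for 18 h at 37 C.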

[16] = qHTS assay for small molecule agonists of the antioxidant response element (ARE) signaling pathway (AID 651741; active means well fitted activation curve with a large enough effect in the signal ratio; the % refers to the signal ratio; further: potency means the concentration at half of the fitted maximal effect)
Outline: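 Beta-lactamase reporter under ARE control in HepG2 cells, 2,000 per well, was induced by 16 h compound treatment at 37 C. Read-out was fluorescence from LiveBLAzer B/G FRET substrate after 2 h at room temperature.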

[17] = qHTS assay for small molecule activators of the nuclear factor-kappa B (NF-kB) signaling pathway (AID 651749; active means well fitted activation curve with a large enough effect in the signal ratio; the % refers to the signal ratio; further: series mostly up to about 77 µM); details: NF-kB-bla ME-180 cells, beta-lactamase FRET ratio, 16 h; active compounds read high
Outline: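 Activation measured after 16 hr compound treatment at 37C, 5% CO2, of 2,000 ME-180 cells/well stably expressing an NF-kB response element–driven beta-lactamase reporter, via FRET-disruption fluorescence.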

[18] = qHTS assay for small molecule disruptors of the mitochondrial membrane potential - 1 hr assay (AID 651754; calls by dose curve; further: nearly all actives have a fitted effect of over 35% in size; further: potency means the concentration at half of the fitted maximal effect)
Outline: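 Mitochondrial potential in living HepG2 cells after 1 hr compound treatment at 37C was read with Mito-MPS dye added for a further 30 min. Red aggregate and green monomer fluorescence were measured; loss of potential leaves dye as cytoplasmic monomers.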

[19] = qHTS assay for environmental chemicals that activate the Aryl hydrocarbon Receptor (AhR) signaling pathway (AID 651777); details: 1A2-DRE human hepatoma cells, luciferase, 24 h; activation: active compounds read high; further: nearly all actives have a fitted effect of over 15% in size
Outline: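 Stable CYP1A2 promoter/DRE-luciferase human hepatoma line treated 24 hr; One-Glo luminescence, 30 min RT.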

[20] = qHTS assay for small molecule antagonists of the retinoid-related orphan receptor gamma (ROR-gamma) signaling pathway - cell viability counter screen (AID 720652; active means well fitted curve in the direction sought with a large enough effect in the repeat runs; an effect the other way counts as inactive or inconclusive;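 further: CHO reporter cells with doxycycline-induced ROR-gamma expression; series mostly up to about 92 µM; compound exposure lasted 16 hr before ATP read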)
Outline: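 Cytotoxicity counter screen: intracellular ATP (CellTiter-Glo luminescence) measured in the doxycycline-induced CHO RORE-luciferase reporter line after 16 hr compound exposure at 37 C, 5% CO2.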

For `C(CCOCC1CO1)COCC1CO1` (stereo not given), the outcome [1] was “inactive”, the Potency [2] was “inactive” and the outcome [3] was “inactive”. The Potency [4] was “inactive”, the Potency [5] was “inactive” and the Potency [6] was “inactive”. For the same compound, the Potency [7] was “inactive”, the Potency [8] was “inactive” and the Potency [9] was “inactive”. The Potency [10] was “inactive”, the activation [11] was -2.57% and the activation [12] was -0.372%. For the same compound, the outcome [13] was “inactive”, the outcome [14] was “inactive” and the max response [15] was 15.6%. The Potency [16] was 66.8 µM (active), the activation [17] was 0.765% and the Potency [18] was “inactive”. For the same compound, the activation [19] was 0.374% and the Potency [20] was “inactive”.

With `CCCCCc1cc(O)cc(O)c1` the outcome [3] was “inactive”, the Potency [6] was “inactive” and the Potency [9] was “inactive”. For the same compound, the activation [11] was 2.26%, the outcome [14] was “inactive” and the Potency [16] was 42.2 µM (active). For the same compound, the Potency [18] was 37.6 µM (active).

For `c1ccoc1`, the outcome [1] was “inactive”, the Potency [2] was “inactive” and the Potency [4] was “inactive”. For the same compound, the Potency [5] was “inactive”, the Potency [7] was “inactive” and the Potency [8] was “inactive”. For the same compound, the Potency [10] was “inactive”, the activation [12] was -5.47% and the outcome [13] was “inactive”. For the same compound, the max response [15] was -5.23%, the activation [17] was 0.149% and the activation [19] was -0.801%. The Potency [20] was “inactive”.

From PubChem BioAssay (NCATS)
